Hit rate of the full screen: of about 330,000 compounds, about 10,000 (3%) were called active. The sample holds actives, similar compounds and a random draw of the others, so the mix is not that of the screen. A number with no mark means an inactive call.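 Rule for the calls: active = inhibition of at least 50% at 8 µM in the primary screen; inactive = the rest.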
Target: Protein Mdm4 (Homo sapiens) + E3 ubiquitin-protein ligase Mdm2 (Homo sapiens) (UniProt O15151+Q00987)
Experiment: disruptors of Mdm2/MdmX RING complex – cell-based, luminescence, split luciferase, SaOS-2, uHTS, primary screen (AID 485346)
Conditions: SaOS-2 split-luciferase Mdm2/MdmX complementation, at 8 µM, active compounds read high

Protein Mdm4 (Homo sapiens) + E3 ubiquitin-protein ligase Mdm2 (Homo sapiens), sequence (O15151 whole entry, looked up): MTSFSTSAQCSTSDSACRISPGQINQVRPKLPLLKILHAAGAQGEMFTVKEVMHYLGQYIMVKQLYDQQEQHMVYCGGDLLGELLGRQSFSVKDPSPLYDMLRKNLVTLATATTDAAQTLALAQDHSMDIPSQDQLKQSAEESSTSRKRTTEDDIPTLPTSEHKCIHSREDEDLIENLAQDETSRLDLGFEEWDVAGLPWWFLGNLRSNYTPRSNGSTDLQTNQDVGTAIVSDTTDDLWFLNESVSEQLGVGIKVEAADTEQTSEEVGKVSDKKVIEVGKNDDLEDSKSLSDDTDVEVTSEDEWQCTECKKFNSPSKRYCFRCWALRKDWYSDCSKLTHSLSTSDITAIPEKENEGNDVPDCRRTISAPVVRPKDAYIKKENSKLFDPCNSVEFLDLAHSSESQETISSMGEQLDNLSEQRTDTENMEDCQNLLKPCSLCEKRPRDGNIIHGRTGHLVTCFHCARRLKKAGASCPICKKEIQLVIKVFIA
Protein Mdm4 (Homo sapiens) + E3 ubiquitin-protein ligase Mdm2 (Homo sapiens), sequence (Q00987 whole entry, looked up): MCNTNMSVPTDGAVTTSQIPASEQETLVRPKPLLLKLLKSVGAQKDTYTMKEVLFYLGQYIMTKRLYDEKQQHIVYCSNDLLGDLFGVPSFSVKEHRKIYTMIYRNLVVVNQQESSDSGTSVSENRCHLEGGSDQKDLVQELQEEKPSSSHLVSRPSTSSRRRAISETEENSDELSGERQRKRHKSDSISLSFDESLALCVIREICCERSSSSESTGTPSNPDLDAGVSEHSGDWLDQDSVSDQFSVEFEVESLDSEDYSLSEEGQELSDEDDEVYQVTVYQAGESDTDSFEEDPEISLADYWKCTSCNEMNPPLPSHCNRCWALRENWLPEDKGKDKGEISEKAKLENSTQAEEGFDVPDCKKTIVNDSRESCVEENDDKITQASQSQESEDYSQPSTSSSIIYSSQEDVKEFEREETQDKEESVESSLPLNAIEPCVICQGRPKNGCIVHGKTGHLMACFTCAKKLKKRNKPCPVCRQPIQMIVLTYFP

Compound | inhibition
Cc1ccc(-c2nn(-c3ccccc3)cc2/C=C2\SC(=S)N(CCCCCC(=O)O)C2=O)o1 | 34%
O=C(Cn1cnc2c(nnn2Cc2ccc(F)cc2)c1=O)NCc1ccc2c(c1)OCO2 | 7.94%
CCc1cccc(C)c1NC(=O)COC(=O)CNC(=O)c1cccs1 | -18.9%
COc1cc(NS(=O)(=O)c2ccc3ccccc3c2)c2ncccc2c1 | 94.8% (active)
Cc1cccc(OCC(O)CN2CCN(S(=O)(=O)c3ccc(C)cc3C)CC2)c1 (stereo unspecified) | -4.83%
CC(=O)Nc1ccc(Nc2nc3c(S(=O)(=O)c4ccc(C)c(C)c4)nnn3c3ccccc23)cc1 | 23.4%
CC[C@]1(C(=O)OC)[C@H]2C(=O)N(Cc3ccccc3)C(=O)[C@H]2[C@H]2CN=C(SCc3ccccc3)N21 | 70% (active)
Cc1cccc(C)c1NC(=O)CCS(=O)(=O)c1cccc2nsnc12 | -1.39%
COc1ccc(/C=N/Nc2cc(N3CCOCC3)nc(C)n2)c(OC)c1 | 19.1%
CC#CC[N+](C)(C)CCCCCC | -0.896%
Cc1[nH]c(=O)c(C(=O)/C=C/c2ccccc2)c2c1CCCC2 | 70.9% (active)
Cc1ccc(-c2nc(-c3ccncc3)no2)c(C)c1 | -116%
S=C1SCN(CCN2CCOCC2)CN1Cc1ccccc1 | 19%
C=CCNC(=O)/C(=C\c1cccc([N+](=O)[O-])c1)NC(=O)c1ccccc1 | 22.1%
CCOC(=O)COn1c(=O)c(-c2ccc(OCC)cc2)[n+]([O-])c2ccccc21 | -23.1%
Cc1nonc1C1CCCN1Cc1nc(-c2ccc(F)cc2F)oc1C (stereo unspecified) | 29.7%
Cc1ccc(C(=O)/C=C/Nc2ccc(S(=O)(=O)Nc3onc(C)c3C)cc2)cc1 | 0.513%
CC(NC(=O)COC(=O)C1CCN(S(=O)(=O)c2ccccc2C(F)(F)F)CC1)c1ccccc1 (stereo unspecified) | -7.62%
Cc1ccc(N=C2NC(=O)/C(=C/C=C/c3ccco3)S2)cc1C | 7.92%
COc1ccc(-c2cc(C(F)(F)F)nc(S(C)(=O)=O)n2)cc1OC | 94.6% (active)
Cc1ccc(N(Cc2cc3ccccc3[nH]c2=O)C(=O)c2cccs2)cc1 | -12.3%
Cc1noc(C)c1S(=O)(=O)Nc1ccc(C(=O)N2CCN(c3ccc(F)cc3)CC2)cc1 | 16.2%
COc1ccc2nc(Nc3nc4ccc(NC(C)=O)cc4s3)sc2c1 | 79.7% (active)
CC(OC(=O)CCc1nc(=O)c2ccccc2n1C)C(=O)NCc1ccc2c(c1)OCO2 (stereo unspecified) | -11.9%
O=S(=O)(NCc1cccnc1)c1ccc(Br)s1 | 1%
CC(C)(C)Cc1nnc(NC(=O)c2cc(-c3ccccc3)nc3ccccc23)s1 | -22%

Source: PubChem BioAssay AID485346 (Sanford-Burnham Center for Chemical Genomics, 2010)
